The source of these data is PubChem BioAssay (NCI).

This is part of a sample that, as a whole, favours compounds with a hit. Of some 83,000 tested, about 20% had one in any assay.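 In brief: 96-well plates, 48 h treatment, single concentration, percent growth endpoint.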 Values without a mark were called inactive. Activity calls are given as the source filed them. How the source made its calls: active means growth percent below 10; inactive means the rest.

Holding throughout (test): NCI-60 one-dose screen, 48 h (100 = growth as untreated, 0 = no growth, -100 = all killed)
What all share (conditions): 10 µM unless noted

For assay [1], the system named is SK-MEL-2 melanoma.
Assay [2] deals with EKVX NSCLC.
Assay [3] concerns SN12C renal.
The test system of assay [4] is UO-31 renal.
Assay [5] relates to TK-10 renal.
Assay [6] deals with ACHN renal.
Assay [7] concerns CAKI-1 renal.
For assay [8], the system named is A498 renal.
Assay [9] concerns CCRF-CEM leukemia.
Assay [10] has as its system MOLT-4 leukemia.
Assay [11] deals with SR leukemia.
Assay [12] relates to RPMI-8226 leukemia.
Assay [13] concerns OVCAR-8 ovarian.
In assay [14] the test system is OVCAR-4 ovarian.
Assay [15] relates to SK-OV-3 ovarian.
The test system of assay [16] is IGROV1 ovarian.
Assay [17] concerns OVCAR-3 ovarian.
In assay [18] the test system is HS 578T breast.
Assay [19] relates to NCI/ADR-RES ovarian.
Assay [20] concerns OVCAR-5 ovarian.

With `CSCC[C@@H]1C(=O)N(C)[C@H](C(C)(C)C)N1C(=O)c1ccccc1`, the growth in assay [1] is 106%; in [2], 102%; in assay [3], 104%; in assay [4] it was 90.4%; in assay [5] it was 106%; in assay [6], 110%. The growth in assay [7] was 100%; in [8], 126%; in assay [9], 111%; in assay [10], 116%; in assay [11] it was 124%; in assay [12], 117%. Moreover, the growth was 100% in assay [13]; 105% in [14]; 113% in assay [15]; 100% in [16]; 103% in assay [17]; 111% in [18]. Further, in [19], the growth is 104%.
Consider `S=CN1CCCCC1`, for which the growth in assay [1] was 124%; in [2] it was 96.7%; in [3], 103%; in assay [4] it was 89.1%; in assay [5], 110%; in assay [6], 107%. Also, the growth in [7] was 97.2%; in assay [8] it was 105%; in [9], 110%; in assay [10] it was 109%; in assay [11], 99.5%; in assay [12] it was 110%. The growth was 97.5% in assay [13]; 102% in assay [14]; 115% in assay [15]; 109% in assay [16]; 102% in [17]; 112% in assay [18]. The growth in assay [19] was 106%.
For `CCCOCc1cn[nH]n1`, the growth was 104% in [1]; 103% in assay [2]; 105% in assay [3]; 91.6% in assay [4]; 102% in assay [5]; 110% in assay [6]. Besides, the growth in assay [7] was 104%; in assay [8] it was 100%; in [9], 109%; in assay [10], 106%; in assay [11] it was 99.2%; in assay [12], 111%. Besides, the growth is 102% in assay [13]; 110% in [14]; 109% in [15]; 113% in assay [16]; 108% in assay [17]; 114% in assay [18]. For the same molecule, the growth in [19] was 106%.
In the case of `c1cc(CNCCNCc2ccncc2)ccn1`, the growth in assay [1] was 104%; in [2], 99.6%; in assay [3], 98.5%; in [4] it was 83.7%; in [5], 105%; in [6], 109%. In addition, the growth is 91.3% in [7]; 116% in assay [8]; 89.5% in [9]; 84.1% in assay [10]; 130% in [11]; 97.1% in assay [12]. Moreover, the growth in assay [13] is 97%; in assay [20] it was 115%; in assay [15], 104%; in assay [16] it was 113%; in [17], 118%; in assay [18], 113%. Moreover, the growth in [19] is 108%.
As to `Cc1[nH]c(=S)[nH]c(=O)c1C`, the growth is 107% in assay [1]; 109% in assay [2]; 106% in assay [3]; 96.4% in [4]; 107% in assay [5]; 96.6% in [6]. The growth in assay [7] is 103%; in [8], 110%; in assay [9], 96.9%; in assay [10], 89.3%; in assay [11], 97.9%; in assay [12], 115%. Besides, the growth was 89.8% in assay [13]; 101% in assay [20]; 106% in [15]; 104% in assay [16]; 118% in assay [17]; 123% in assay [18]. Further, the growth in [19] is 105%.
In the case of `CC1CC(C)S(=O)(=O)C1` (configuration not stated), the growth in assay [1] is 112%; in assay [2], 108%; in assay [3], 108%; in assay [4] it was 101%; in assay [5] it was 103%; in assay [6], 103%. Also, the growth is 106% in [7]; 122% in [8]; 101% in assay [9]; 91.3% in [10]; 97.9% in assay [11]; 109% in assay [12]. Also, the growth was 92% in assay [13]; 108% in [20]; 120% in assay [15]; 118% in assay [16]; 111% in assay [17]; 125% in assay [18]. Moreover, in assay [19], the growth was 111%.
Regarding `NNC(=O)CCCCl`, the growth in [1] is 105%; in assay [2], 98.6%; in assay [3] it was 102%; in assay [4] it was 90.5%; in assay [5], 111%; in assay [6], 114%. The growth in [7] was 107%; in assay [8] it was 117%; in assay [9], 112%; in [10], 120%; in [11], 114%; in assay [12], 114%. Moreover, the growth in assay [13] was 104%; in [14] it was 106%; in assay [15], 123%; in [16], 106%; in [17] it was 104%; in assay [18] it was 112%. The growth in [19] was 106%.
With `CCCCCC/C=C\CCCCCCCCCc1cc(O)cc(OC)c1O`, the growth in assay [1] was -25.5% (active); in [2], 14.5%; in assay [3] it was 8.94% (active); in [4], -19.1% (active); in [5], 24.3%; in assay [6] it was 12.7%. Further, the growth was -29.1% (active) in assay [7]; -18.5% (active) in assay [8]; -0.181% (active) in [9]; 2.69% (active) in assay [10]; 0.217% (active) in assay [11]; -7.09% (active) in assay [12]. In addition, the growth in [13] is -26.1% (active); in assay [14], -19.5% (active); in assay [15] it was 6.17% (active); in assay [16], -45.4% (active); in [17], 13.6%; in assay [18], 44.9%. Besides, the growth in assay [19] was -5.84% (active).
